Test results from PubChem BioAssay (NCATS).
Activity calls are given as the source filed them. Calls follow the shape of the dose curve; as a rule, active = well fitted activation curve with a large enough effect; inconclusive = small, poorly fitted or top-dose-only effect; inactive = flat fitted curve, though single readings scatter.

Experiment: Confirmation and Secondary Assay for Modulators of Hemoglobin Beta Chain Splicing at IVS2 705 locus (AID 930);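 also: HeLa cells stably expressing the EGFP-705 splicing reporter; GFP fluorescence per well restored by corrected splicing of the IVS2-705 intron in EGFP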
Conditions: HeLa EGFP-705 splicing reporter, GFP fluorescence, 48 h; series mostly up to 46.1 µM
Method in brief: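 HeLa EGFP-705 reporter; 500 cells/well, o/n 37C 5% CO2; cpd 2 d; 488 ex/500-520 em laser scan; total peak GFP intensity/well. Ref: 500 nM […] antisense PNA.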
With `Cn1c([N+](=O)[O-])cnc1COC(N)=O` the outcome was “inactive”.
In the case of `CC(=O)Oc1cccc(O)c1`, the outcome is reported as “inactive”.
For `CC1CCc2cc(F)cc3c(=O)c(C(=O)O)cn1c23` (stereo unspecified), the outcome was “inactive”.
For `CCN(CC)CCOC(=O)C(c1ccccc1)c1ccccc1`, the outcome was “inactive”.
For `C[n+]1ccccc1/C=N/O`, the outcome was “inactive”.
In the case of `C=CCSCC1Nc2cc(Cl)c(S(N)(=O)=O)cc2S(=O)(=O)N1` (stereo unspecified), the outcome is reported as “inactive”.
For `CCCCC1(COC(=O)CCC(=O)O)C(=O)N(c2ccccc2)N(c2ccccc2)C1=O`, the outcome was “inactive”.
With `O=C(O)c1ccccc1C(=O)Nc1ccc(S(=O)(=O)Nc2nccs2)cc1` the outcome was “inactive”.
In the case of `OC(CCN1CCCC1)(c1ccccc1)C1CCCCC1` (stereo unspecified), the outcome is reported as “inactive”.
For `NC(N)=NS(=O)(=O)c1ccc(N)cc1`, the outcome was “inactive”.
With `O=C(O)c1ccccc1OP(=O)(O)O` the outcome was “inactive”.
